Inconclusive results are not listed. Activity calls are given as the source filed them. The call rests on the fitted dose curve.
Target: Thyroid hormone receptor beta (Homo sapiens) (UniProt P10828)
Assay: Gene Reporter Secondary Assay for Inhibitors of the Interaction of Thyroid Hormone Receptor and Steroid Receptor Coregulator 2 in a Thyroid Receptor Assay
Settings: WRO cells TRb DR4-TRE luciferase reporter, T3, 20 h
From the text: NIH Molecular Libraries Probe Production Network [MLPCN] NIH Chemical Genomics Center [NCGC] MLPCN Grant: DK058080 Assay Provider: R. Kip Guy, St. Jude Children's Research Hospital NCGC Assay Overview: Thyroid receptor (TR) regulates many homeostatic processes including basal metabolism, cardiovascular function, body weight, and lipid trafficking. TR modulators are potential therapeutics for obesity and hyperlipidemias but current thyroid analogs have undesirable side effects, particularly cardiac stimulation. This secondary assay characterized compounds identified in the qHTS for Inhibitors of the Interaction of Thyroid Hormone Receptor and Steroid Receptor Coregulator 2 (PubChem AID 1485). The human follicular thyroid carcinoma cell line WRO (kindly provided by Dr. M. D. Ringel) stably expresses TRb and a luciferase reporter gene fused to TR response element. The addition of T3 ligand elevates expression of the TRE luciferase reporter (DR4-TRE-luc).
NCGC Assay Protocol Summary: Cells were maintained in RPMI 1640 culture medium supplemented with 10% heat-inactivated FBS, 0.33 mg/ml hygromycin, 0.33 mg/ml geneticin, 50 units/ml penicillin, 50 ug/ml streptomycin. Cells were harvested and resuspended at 330,000 cells/ml in assay medium (50% DMEM 50% F-12 medium without Phenol-Red (Cellgro #16-405-CV), L-glutamine, 10% heat inactivated and charcoal treated FBS, 100 uM non-essential amino acid, 50 units/ml penicillin, 50 ug/ml streptomycin). Cells were dispensed at 8,000 cells/25 ul/well into 384 well plates (Corning 3917) and incubated 12 hr at 37 C and 5% CO2. Following transfer of 130 nL compound (ranging from 0.2 to 52 uM) and T3 (100 nM final concentration), the plates were incubated 20 hr incubation at 37 C and 5% CO2. Plates were then equilibrated at ambient temperature for 30 min, 25 ul of Bright-Glo (Promega) was added and luminescence was detected by an EnVision (PerkinElmer).

Chain of Thyroid hormone receptor beta (Homo sapiens) (P10828 whole entry, looked up): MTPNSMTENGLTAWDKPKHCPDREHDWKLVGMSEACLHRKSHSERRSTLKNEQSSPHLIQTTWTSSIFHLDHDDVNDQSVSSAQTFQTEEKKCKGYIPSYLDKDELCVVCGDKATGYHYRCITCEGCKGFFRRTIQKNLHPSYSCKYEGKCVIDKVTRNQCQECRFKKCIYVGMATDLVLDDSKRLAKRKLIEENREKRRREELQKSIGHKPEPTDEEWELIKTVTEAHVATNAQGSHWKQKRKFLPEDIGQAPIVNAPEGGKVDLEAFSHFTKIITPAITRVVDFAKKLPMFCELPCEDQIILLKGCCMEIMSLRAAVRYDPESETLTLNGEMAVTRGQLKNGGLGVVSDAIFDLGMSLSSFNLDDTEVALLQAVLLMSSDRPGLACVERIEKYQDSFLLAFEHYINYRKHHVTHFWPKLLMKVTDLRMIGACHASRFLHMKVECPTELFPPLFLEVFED

For `O=C(COC(=O)c1cc([N+](=O)[O-])ccc1F)NC1C2CC3CC(C2)CC1C3` (centres undefined), which outcome is on record?
The outcome was “inactive”.

Which Potency does the source give for `COc1cccc(CNC(=O)COC(=O)c2ccc(S(C)(=O)=O)c([N+](=O)[O-])c2)c1` here?
The Potency was 21.5 µM (active).

How did the outcome turn out when `O=C(COC(=O)c1ccc(Cl)c([N+](=O)[O-])c1)NC1C2CC3CC(C2)CC1C3` (centres undefined) was run?
The outcome was “inactive”.

`CN1CCN(C(=O)COC(=O)c2ccc(S(C)(=O)=O)c([N+](=O)[O-])c2)CC1` was tested. Which Potency did it give?
Its Potency is 33.9 µM (active).

With `CS(=O)(=O)c1ccc(C(=O)OCC(=O)N2CCOCC2)cc1[N+](=O)[O-]` as the compound, how does the Potency read?
The Potency was 23 µM (active).

With `CS(=O)(=O)c1ccc(C(=O)OCC(=O)Nc2cc(C(F)(F)F)ccc2Cl)cc1[N+](=O)[O-]` as the compound, how does the Potency read?
The Potency was 22.7 µM (active).

`CC1CCCCN1C(=O)COC(=O)c1ccc(S(C)(=O)=O)c([N+](=O)[O-])c1` (centres undefined) was tested. Which Potency did it give?
The Potency was 12.6 µM (active).

With `C[S+](=O)([O-])c1ccc(C(=O)OCC(=O)N2CCN([S+](C)(=O)[O-])CC2)cc1[N+](=O)[O-]` as the compound, how does the outcome read?
The outcome was “inactive”.

With `CS(=O)(=O)c1ccc(C(=O)OCC(=O)N2CCCC2)cc1[N+](=O)[O-]` as the compound, how does the Potency read?
The Potency was 17.7 µM (active).

With `CCN1CCN(C(=O)COC(=O)c2ccc(S(C)(=O)=O)c([N+](=O)[O-])c2)C(C)C1` (centres undefined) as the compound, how does the Potency read?
Its Potency is 23.5 µM (active).

For `O=C(COC(=O)c1cccc([N+](=O)[O-])c1Cl)NC1C2CC3CC(C2)CC1C3` (centres undefined), which outcome is on record?
Its outcome is “inactive”.

Which outcome does the source give for `CC(=O)N1CCN(C(=O)COC(=O)c2ccc([S+](C)(=O)[O-])c([N+](=O)[O-])c2)CC1` here?
The outcome was “inactive”.

For `CC(=O)Nc1cccc(C(=O)OCC(=O)NC(=O)C2CCCCC2)c1`, which outcome is on record?
The outcome was “inactive”.

For `O=C(COC(=O)c1ccc(F)c([N+](=O)[O-])c1)NC1C2CC3CC(C2)CC1C3` (centres undefined), which outcome is on record?
The outcome was “inactive”.

How did the Potency turn out when `CS(=O)(=O)c1ccc(C(=O)OCC(=O)N2Cc3ccccc3C2)cc1[N+](=O)[O-]` was run?
The Potency was 12.6 µM (active).

Which Potency does the source give for `CC1(C)C2CCC1(C)C(NC(=O)COC(=O)c1ccc(S(C)(=O)=O)c([N+](=O)[O-])c1)C2` (centres undefined) here?
Its Potency is 12.9 µM (active).

How did the outcome turn out when `O=C(COC(=O)c1ccc(C(F)(F)F)cc1)NC(=O)C1CCCCC1` was run?
The outcome was “inactive”.

Which Potency does the source give for `CCN1CCN(C(=O)COC(=O)c2ccc(S(C)(=O)=O)c([N+](=O)[O-])c2)CC1C` (centres undefined) here?
Its Potency is 26.3 µM (active).

How did the Potency turn out when `CC(=O)c1cccc(NC(=O)C(C)OC(=O)c2ccc(S(C)(=O)=O)c([N+](=O)[O-])c2)c1` (centres undefined) was run?
Its Potency is 14.9 µM (active).

`CS(=O)(=O)c1ccc(-c2nnc(-c3ccccc3)s2)cc1[N+](=O)[O-]` was tested. Which Potency did it give?
The Potency was 11.1 µM (active).

Which outcome does the source give for `O=C(COC(=O)c1ccc2ncsc2c1)NC(=O)C1CCCCC1` here?
The outcome was “inactive”.

How did the outcome turn out when `C[S+](=O)([O-])c1ccc(C(=O)OCC(=O)N2CCNC(=O)C2)cc1[N+](=O)[O-]` was run?
The outcome was “inactive”.

For `Cc1cc(C(=O)OCC(=O)NC(=O)C2CCCCC2)ccc1[N+](=O)[O-]`, which outcome is on record?
The outcome was “inactive”.

How did the Potency turn out when `Cc1ccccc1NC(=O)COC(=O)c1ccc(S(C)(=O)=O)c([N+](=O)[O-])c1` was run?
The Potency was 22.9 µM (active).

Which outcome does the source give for `C[S+](=O)([O-])c1ccc(C(=O)OCC(=O)NC2C3CC4CC(C3)CC2C4)cc1` (centres undefined) here?
Its outcome is “inactive”.

How did the Potency turn out when `CS(=O)(=O)c1ccc(C(=O)OCC(=O)NC(=O)NC2CCCCC2)cc1[N+](=O)[O-]` was run?
Its Potency is 12.7 µM (active).

With `CS(=O)(=O)c1ccc(C(=O)OCC(=O)N2CCc3ccccc32)cc1[N+](=O)[O-]` as the compound, how does the Potency read?
The Potency was 18.6 µM (active).

`CS(=O)(=O)c1ccc(-c2nnc(-c3ccccc3)o2)cc1[N+](=O)[O-]` was tested. Which Potency did it give?
The Potency was 15.7 µM (active).

How did the Potency turn out when `CCN(CC)C(=O)COC(=O)c1ccc(S(C)(=O)=O)c([N+](=O)[O-])c1` was run?
The Potency was 16.8 µM (active).

Which Potency does the source give for `Cc1ccc(F)cc1NC(=O)COC(=O)c1ccc(S(C)(=O)=O)c([N+](=O)[O-])c1` here?
The Potency was 17.9 µM (active).

With `CS(=O)(=O)c1ccc(C(=O)OCC(=O)NCC2CCCO2)cc1[N+](=O)[O-]` (centres undefined) as the compound, how does the Potency read?
Its Potency is 15.2 µM (active).

`CS(=O)(=O)c1ccc(C(=O)OCC(=O)N2CC(=O)Nc3ccccc32)cc1[N+](=O)[O-]` was tested. Which Potency did it give?
Its Potency is 15.8 µM (active).

Which outcome does the source give for `O=C(COC(=O)c1cc([N+](=O)[O-])ccc1Cl)NC1C2CC3CC(C2)CC1C3` (centres undefined) here?
The outcome was “inactive”.

How did the outcome turn out when `O=C(COC(=O)c1cccc([N+](=O)[O-])c1)NC1C2CC3CC(C2)CC1C3` (centres undefined) was run?
Its outcome is “inactive”.

From PubChem BioAssay AID2479 (National Center for Advancing Translational Sciences (NCATS), 2010)
